Molecules are shown by their SMILES. Potency and affinity values are given separately.

The nature of this assay: inhibitors of CD8+ T cell–vesicle binding, dose response, mouse 2C CD8+ T cells, flow cytometry (AID 485284).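 Note: drosophila derived vesicles carrying Ld MHC with QL9 peptide plus B7-1 and ICAM-1; vesicle binding seen as anti-B7-1 PE fluorescence on CD8 gated cells.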 The conditions noted are these: 2C mouse CD8+ T cell-exosome binding; at 45 µM (top of the series).
Take `CCCNC(=O)NC(=O)CN1C(=O)NC(C)(c2ccc(C)cc2)C1=O` (configuration not stated): the binding remaining, % of control turned out to be 160%. Turning to `Cc1cc(C)n(C(=O)c2sc3cc(F)ccc3c2Cl)n1`, the binding remaining, % of control turned out to be 160%. For `CC1CCC(NC(=O)CN2C(=O)NC3(CCCCCC3)C2=O)CC1` (configuration not stated), the binding remaining, % of control is 101%.

For the compound `CCOc1ccc(-c2csc(NNC3=NCCCCC3)n2)cc1`, the binding remaining, % of control is 156%.

With `COc1ccc(NC(=O)[C@@H](NC(=O)c2ccccc2F)C(C)C)cc1S(=O)(=O)N1CCOCC1`, the binding remaining, % of control was 84.7%. On to `COc1ccc2c(c1)-c1c(sn(-c3ccc(OC)c(OC)c3)c1=S)C(C)(C)N2`, for which the binding remaining, % of control turned out to be 116%. The figure for `CCOc1ccc(NC(=O)CN(C)C(=O)c2ccc(N3CCOCC3)c([N+](=O)[O-])c2)cc1OCC` is 134%; for `CNCc1cn2cc(Cl)ccc2n1` it is 125%. The figure for `CN(C)S(=O)(=O)N1CCN(S(=O)(=O)N(C)C)CC1` is 55.7%. Take `COc1ccc(NC(=O)C2CCC(C(C)(C)C)CC2)cc1S(=O)(=O)N1CCCCC1` (configuration not stated): the binding remaining, % of control worked out at 97.1%.

As to `COc1ccc(C(=O)NNC(=O)CSc2nnnn2C)cc1`, the binding remaining, % of control was 181%. The figure for `COc1ccc([N+](=O)[O-])cc1NC(=O)c1ccc(N(Cc2ccccc2C)S(C)(=O)=O)cc1` is 99.1%; for `Cc1ccc(C(C)C)c(OCC(=O)N2CCN(c3ncccn3)CC2)c1` it is 17.4%. As to `CCCCOc1ccc(C(=O)NCC(=O)N2CCN(C(=O)c3ccco3)CC2)cc1`, the binding remaining, % of control is 23.6%. The figure for `O=C(N/N=C/c1cccc(OC(=O)c2ccccc2Cl)c1)c1cccnc1` is 168%; for `CSc1cccc(NC(=O)CCCn2c(=O)c3cccn3c3cccnc32)c1` it is 87.5%; for `O=C(CCC(=O)N1CCOCC1)NCc1cccc(C(F)(F)F)c1` it is 64.2%.

Source of the values: PubChem BioAssay AID485284 (NMMLSC, 2010).
